# Test results as given in ChEMBL document CHEMBL1961873, “Compounds: GSK PKIS; Assays: Nanosyn kinase panel” (2012).
# Assays:
# [1] = target: Sphingosine kinase 1 (Homo sapiens) (UniProt Q9NYA1); conditions: at 1 µM;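 note: mean SPHK1 inhibition value reported from the GSK PKIS kinase panel screen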
# [2] = target: T1, Sphingosine kinase 2 (Homo sapiens) (UniProt Q9NRA0); conditions: at 0.1 µM
# T1 sequence (whole entry): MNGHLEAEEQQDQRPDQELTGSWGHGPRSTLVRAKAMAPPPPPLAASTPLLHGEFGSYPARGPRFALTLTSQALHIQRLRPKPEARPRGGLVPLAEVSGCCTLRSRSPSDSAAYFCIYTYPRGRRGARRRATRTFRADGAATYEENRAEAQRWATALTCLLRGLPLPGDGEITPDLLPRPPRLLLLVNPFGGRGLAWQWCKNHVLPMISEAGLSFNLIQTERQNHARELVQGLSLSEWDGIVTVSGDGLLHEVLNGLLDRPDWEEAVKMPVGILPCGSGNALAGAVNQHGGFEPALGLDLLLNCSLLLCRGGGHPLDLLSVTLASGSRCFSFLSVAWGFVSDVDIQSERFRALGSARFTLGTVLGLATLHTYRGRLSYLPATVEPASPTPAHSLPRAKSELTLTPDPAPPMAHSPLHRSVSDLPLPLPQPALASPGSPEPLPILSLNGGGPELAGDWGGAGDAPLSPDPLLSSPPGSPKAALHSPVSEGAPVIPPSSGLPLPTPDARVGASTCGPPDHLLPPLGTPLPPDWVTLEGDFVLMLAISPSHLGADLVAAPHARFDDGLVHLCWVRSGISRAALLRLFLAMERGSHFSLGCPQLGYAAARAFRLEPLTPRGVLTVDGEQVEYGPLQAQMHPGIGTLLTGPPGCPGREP
# [3] = target: T1, Sphingosine kinase 2 (Homo sapiens); conditions: at 1 µM
# [4] = target: Casein kinase II subunit alpha (Homo sapiens) (UniProt P68400); conditions: at 0.1 µM
# [5] = target: Casein kinase II subunit alpha (Homo sapiens) (UniProt P68400); conditions: at 1 µM
# [6] = target: T2, Inhibitor of nuclear factor kappa-B kinase subunit alpha (Homo sapiens) (UniProt O15111); conditions: at 0.1 µM
# T2 sequence (whole entry): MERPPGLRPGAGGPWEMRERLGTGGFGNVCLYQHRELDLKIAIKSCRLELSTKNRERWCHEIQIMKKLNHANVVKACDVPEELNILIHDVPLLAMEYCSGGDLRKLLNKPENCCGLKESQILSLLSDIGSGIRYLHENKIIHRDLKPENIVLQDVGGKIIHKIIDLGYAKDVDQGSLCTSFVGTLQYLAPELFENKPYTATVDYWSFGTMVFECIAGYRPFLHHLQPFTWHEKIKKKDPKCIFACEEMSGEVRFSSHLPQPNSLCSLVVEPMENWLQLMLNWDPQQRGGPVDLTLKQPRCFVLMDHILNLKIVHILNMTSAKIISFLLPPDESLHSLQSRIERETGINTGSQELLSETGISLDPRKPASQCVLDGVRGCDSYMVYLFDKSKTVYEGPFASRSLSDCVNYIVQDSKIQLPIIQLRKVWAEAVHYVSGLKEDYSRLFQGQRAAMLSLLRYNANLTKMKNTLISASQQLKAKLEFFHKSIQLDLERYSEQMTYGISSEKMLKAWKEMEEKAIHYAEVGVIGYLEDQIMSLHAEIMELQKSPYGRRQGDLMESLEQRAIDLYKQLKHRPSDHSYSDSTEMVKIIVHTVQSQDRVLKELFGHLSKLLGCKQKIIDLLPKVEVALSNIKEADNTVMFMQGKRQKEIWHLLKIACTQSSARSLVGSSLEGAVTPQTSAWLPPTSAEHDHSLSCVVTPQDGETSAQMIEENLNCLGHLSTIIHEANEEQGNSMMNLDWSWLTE
# [7] = target: T2, Inhibitor of nuclear factor kappa-B kinase subunit alpha (Homo sapiens); conditions: at 1 µM
# [8] = target: T3, Inhibitor of nuclear factor kappa-B kinase subunit beta (Homo sapiens) (UniProt O14920); conditions: at 0.1 µM
# T3 sequence (whole entry): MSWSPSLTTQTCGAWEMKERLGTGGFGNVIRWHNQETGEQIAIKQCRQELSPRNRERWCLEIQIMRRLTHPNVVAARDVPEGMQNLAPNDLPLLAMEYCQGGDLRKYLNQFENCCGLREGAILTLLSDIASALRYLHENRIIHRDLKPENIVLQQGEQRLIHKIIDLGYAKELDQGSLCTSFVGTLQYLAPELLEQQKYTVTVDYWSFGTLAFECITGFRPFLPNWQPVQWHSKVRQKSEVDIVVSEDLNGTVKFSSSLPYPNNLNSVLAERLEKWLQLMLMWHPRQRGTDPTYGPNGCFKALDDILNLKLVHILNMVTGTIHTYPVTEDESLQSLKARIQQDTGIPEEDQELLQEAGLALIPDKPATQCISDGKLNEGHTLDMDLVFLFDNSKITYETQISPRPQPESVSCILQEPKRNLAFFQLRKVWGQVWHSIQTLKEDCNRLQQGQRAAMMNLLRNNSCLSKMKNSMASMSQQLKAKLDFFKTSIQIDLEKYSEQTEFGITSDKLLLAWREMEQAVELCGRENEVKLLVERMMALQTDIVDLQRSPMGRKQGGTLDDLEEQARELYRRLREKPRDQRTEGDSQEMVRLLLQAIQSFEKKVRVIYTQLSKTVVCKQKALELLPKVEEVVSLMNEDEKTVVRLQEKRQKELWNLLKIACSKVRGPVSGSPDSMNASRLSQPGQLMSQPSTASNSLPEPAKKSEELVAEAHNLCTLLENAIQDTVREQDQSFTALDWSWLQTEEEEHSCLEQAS
# [9] = target: T3, Inhibitor of nuclear factor kappa-B kinase subunit beta (Homo sapiens); conditions: at 1 µM
# [10] = target: T4, Inhibitor of nuclear factor kappa-B kinase subunit epsilon (Homo sapiens) (UniProt Q14164); conditions: at 0.1 µM
# T4 sequence (whole entry): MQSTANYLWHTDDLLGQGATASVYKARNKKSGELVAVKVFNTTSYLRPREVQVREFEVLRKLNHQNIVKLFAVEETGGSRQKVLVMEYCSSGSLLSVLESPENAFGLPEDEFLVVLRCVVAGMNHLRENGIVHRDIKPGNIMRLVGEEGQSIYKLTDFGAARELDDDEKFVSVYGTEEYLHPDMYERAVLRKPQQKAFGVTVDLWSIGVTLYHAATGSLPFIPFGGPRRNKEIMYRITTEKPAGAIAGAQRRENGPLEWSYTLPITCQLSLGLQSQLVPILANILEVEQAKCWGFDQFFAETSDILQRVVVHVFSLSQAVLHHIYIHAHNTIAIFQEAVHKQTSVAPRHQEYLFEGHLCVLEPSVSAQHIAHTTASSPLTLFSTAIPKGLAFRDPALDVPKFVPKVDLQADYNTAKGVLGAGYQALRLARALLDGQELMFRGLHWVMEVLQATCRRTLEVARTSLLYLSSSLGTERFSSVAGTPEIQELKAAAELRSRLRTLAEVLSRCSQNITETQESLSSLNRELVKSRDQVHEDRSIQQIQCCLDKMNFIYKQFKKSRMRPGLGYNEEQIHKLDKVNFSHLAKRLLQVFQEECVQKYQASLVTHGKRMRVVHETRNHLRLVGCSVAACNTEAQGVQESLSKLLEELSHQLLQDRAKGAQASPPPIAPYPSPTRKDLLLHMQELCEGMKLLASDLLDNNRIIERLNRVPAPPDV
# [11] = target: T4, Inhibitor of nuclear factor kappa-B kinase subunit epsilon (Homo sapiens); conditions: at 1 µM
# [12] = target: T5, Serine/threonine-protein kinase Nek1 (Homo sapiens) (UniProt Q96PY6); conditions: at 0.1 µM
# T5 sequence (whole entry): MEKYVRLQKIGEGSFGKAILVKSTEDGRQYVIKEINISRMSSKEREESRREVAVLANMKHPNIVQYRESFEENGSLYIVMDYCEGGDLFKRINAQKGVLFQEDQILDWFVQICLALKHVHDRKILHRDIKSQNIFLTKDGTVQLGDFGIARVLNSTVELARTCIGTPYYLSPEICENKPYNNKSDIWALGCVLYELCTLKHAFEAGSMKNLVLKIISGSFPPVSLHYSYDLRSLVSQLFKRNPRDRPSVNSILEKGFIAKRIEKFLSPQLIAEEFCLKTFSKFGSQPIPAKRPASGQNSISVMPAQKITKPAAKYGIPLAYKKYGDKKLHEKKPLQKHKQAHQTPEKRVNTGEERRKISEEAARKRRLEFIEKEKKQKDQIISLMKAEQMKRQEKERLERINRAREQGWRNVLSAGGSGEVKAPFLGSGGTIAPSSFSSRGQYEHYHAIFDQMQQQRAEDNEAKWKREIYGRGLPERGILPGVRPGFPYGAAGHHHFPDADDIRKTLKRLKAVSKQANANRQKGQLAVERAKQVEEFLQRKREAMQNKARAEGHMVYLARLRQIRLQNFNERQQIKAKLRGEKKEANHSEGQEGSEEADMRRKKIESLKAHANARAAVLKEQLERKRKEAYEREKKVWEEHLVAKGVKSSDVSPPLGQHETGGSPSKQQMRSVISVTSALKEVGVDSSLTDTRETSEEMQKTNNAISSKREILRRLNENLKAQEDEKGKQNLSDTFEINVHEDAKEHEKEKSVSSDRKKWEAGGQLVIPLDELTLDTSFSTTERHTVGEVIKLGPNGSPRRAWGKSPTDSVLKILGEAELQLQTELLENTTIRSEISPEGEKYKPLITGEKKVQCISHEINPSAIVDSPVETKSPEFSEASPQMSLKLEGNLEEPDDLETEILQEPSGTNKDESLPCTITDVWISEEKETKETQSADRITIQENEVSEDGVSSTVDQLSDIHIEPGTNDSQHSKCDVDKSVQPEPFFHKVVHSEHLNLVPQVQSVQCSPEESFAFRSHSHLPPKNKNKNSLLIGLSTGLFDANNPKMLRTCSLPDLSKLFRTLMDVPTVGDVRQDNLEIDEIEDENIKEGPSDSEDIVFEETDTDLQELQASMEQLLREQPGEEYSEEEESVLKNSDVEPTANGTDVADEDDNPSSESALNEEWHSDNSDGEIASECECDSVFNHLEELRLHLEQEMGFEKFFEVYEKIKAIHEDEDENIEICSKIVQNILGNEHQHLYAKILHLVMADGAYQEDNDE
# [13] = target: T5, Serine/threonine-protein kinase Nek1 (Homo sapiens); conditions: at 1 µM
# [14] = target: T6, Serine/threonine-protein kinase Nek2 (Homo sapiens) (UniProt P51955); conditions: at 0.1 µM
# T6 sequence (whole entry): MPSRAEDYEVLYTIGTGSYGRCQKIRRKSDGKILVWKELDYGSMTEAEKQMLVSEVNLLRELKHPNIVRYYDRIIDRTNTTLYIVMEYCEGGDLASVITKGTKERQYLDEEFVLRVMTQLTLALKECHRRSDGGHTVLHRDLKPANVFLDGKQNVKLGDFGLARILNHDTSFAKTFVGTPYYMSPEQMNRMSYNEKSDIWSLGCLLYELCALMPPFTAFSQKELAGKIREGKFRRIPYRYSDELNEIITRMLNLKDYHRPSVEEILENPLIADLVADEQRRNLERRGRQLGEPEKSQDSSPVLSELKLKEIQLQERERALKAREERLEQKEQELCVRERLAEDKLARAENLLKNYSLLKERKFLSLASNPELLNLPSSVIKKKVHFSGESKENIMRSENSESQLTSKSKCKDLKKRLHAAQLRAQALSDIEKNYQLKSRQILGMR
# [15] = target: T6, Serine/threonine-protein kinase Nek2 (Homo sapiens); conditions: at 1 µM
# [16] = target: Serine/threonine-protein kinase Nek6 (Homo sapiens) (UniProt Q9HC98); conditions: at 0.1 µM
# [17] = target: Serine/threonine-protein kinase Nek6 (Homo sapiens) (UniProt Q9HC98); conditions: at 1 µM
# [18] = target: Serine/threonine-protein kinase Nek7 (Homo sapiens) (UniProt Q8TDX7); conditions: at 0.1 µM
# [19] = target: Serine/threonine-protein kinase Nek7 (Homo sapiens) (UniProt Q8TDX7); conditions: at 1 µM
# [20] = target: T7, Serine/threonine-protein kinase Nek9 (Homo sapiens) (UniProt Q8TD19); conditions: at 0.1 µM;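 note: reported value is the mean percent inhibition of NEK9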
# T7 sequence (whole entry): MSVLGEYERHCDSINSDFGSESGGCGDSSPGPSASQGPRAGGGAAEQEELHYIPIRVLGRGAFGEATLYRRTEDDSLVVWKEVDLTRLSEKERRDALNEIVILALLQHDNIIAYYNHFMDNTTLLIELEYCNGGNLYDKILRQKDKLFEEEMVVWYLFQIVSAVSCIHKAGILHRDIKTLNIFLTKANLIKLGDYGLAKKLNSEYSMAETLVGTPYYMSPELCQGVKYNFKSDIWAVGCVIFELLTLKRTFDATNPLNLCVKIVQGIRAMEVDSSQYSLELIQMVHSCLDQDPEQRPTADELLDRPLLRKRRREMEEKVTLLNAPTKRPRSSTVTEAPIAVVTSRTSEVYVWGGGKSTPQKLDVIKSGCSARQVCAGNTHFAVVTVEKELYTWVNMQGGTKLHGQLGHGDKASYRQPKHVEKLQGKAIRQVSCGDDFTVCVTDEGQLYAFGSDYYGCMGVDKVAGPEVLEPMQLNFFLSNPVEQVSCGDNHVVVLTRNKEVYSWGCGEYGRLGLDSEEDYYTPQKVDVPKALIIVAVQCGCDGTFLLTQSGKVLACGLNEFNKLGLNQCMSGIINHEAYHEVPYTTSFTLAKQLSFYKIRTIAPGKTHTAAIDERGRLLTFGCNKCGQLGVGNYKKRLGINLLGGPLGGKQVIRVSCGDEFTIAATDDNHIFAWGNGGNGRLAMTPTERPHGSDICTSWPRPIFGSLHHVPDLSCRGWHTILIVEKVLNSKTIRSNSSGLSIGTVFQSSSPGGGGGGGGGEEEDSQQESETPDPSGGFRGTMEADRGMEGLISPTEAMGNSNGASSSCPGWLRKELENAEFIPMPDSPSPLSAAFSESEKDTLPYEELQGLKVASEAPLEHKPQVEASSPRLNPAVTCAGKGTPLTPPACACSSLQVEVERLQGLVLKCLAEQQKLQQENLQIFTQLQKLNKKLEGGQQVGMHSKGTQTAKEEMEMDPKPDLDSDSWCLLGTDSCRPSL
# Casein kinase II subunit alpha (Homo sapiens), sequence (P68400 whole entry, looked up): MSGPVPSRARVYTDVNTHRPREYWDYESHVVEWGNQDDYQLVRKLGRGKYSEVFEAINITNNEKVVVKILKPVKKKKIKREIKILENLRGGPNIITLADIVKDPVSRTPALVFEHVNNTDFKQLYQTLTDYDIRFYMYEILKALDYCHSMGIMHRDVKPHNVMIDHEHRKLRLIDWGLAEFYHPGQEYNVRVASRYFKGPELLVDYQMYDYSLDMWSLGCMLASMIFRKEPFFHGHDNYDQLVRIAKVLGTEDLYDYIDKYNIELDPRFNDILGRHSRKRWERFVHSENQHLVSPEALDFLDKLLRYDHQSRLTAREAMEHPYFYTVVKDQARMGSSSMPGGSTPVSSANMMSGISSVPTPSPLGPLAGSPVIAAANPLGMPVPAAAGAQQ
# Serine/threonine-protein kinase Nek6 (Homo sapiens), sequence (Q9HC98 whole entry): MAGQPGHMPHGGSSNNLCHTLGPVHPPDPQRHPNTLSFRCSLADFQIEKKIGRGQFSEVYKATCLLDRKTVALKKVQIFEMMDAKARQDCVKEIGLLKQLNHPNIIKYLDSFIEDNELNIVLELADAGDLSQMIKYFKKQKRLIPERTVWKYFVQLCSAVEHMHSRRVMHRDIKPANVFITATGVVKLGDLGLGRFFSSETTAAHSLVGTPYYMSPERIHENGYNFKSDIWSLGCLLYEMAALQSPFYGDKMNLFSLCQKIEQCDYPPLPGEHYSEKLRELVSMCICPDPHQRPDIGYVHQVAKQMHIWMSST
# Serine/threonine-protein kinase Nek7 (Homo sapiens), sequence (Q8TDX7 whole entry, looked up): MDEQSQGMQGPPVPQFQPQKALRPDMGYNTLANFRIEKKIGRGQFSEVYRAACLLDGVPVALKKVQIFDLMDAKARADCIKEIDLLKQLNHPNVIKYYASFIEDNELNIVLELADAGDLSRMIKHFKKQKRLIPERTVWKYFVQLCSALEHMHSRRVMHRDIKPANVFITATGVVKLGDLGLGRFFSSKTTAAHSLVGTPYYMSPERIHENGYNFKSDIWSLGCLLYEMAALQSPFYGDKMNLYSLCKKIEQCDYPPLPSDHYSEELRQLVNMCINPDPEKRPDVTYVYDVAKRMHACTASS
# Sphingosine kinase 1 (Homo sapiens), sequence (Q9NYA1 whole entry): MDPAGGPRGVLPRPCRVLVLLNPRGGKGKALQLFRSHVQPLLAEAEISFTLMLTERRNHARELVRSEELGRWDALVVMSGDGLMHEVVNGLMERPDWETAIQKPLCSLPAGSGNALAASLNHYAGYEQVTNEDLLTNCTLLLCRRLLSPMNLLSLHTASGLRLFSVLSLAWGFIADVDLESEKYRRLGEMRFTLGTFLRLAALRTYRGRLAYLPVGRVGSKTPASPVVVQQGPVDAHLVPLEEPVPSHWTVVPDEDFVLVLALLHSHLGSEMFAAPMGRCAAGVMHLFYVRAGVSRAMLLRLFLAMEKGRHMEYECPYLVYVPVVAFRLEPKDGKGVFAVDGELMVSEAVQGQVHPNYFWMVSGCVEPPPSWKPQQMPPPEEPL
Compound,inhibition [1],inhibition [2],inhibition [3],inhibition [4],inhibition [5],inhibition [6],inhibition [7],inhibition [8],inhibition [9],inhibition [10],inhibition [11],inhibition [12],inhibition [13],inhibition [14],inhibition [15],inhibition [16],inhibition [17],inhibition [18],inhibition [19],inhibition [20]
NS(=O)(=O)c1ccc(Nc2cc(-c3ccc(O)c(F)c3)n[nH]2)cc1,-3.17%,0%,0.11%,5.31%,29.6%,-1.61%,3.48%,-0.76%,0.06%,-4.53%,-0.51%,-0.93%,-1.21%,-3.94%,-3.05%,-4.94%,-2.21%,-0.59%,-3.23%,5.12%
COc1ccc(-c2ccc3c(NC(=O)C4CC4)n[nH]c3n2)cc1,-0.43%,-0.3%,1.99%,3.46%,8.9%,9.58%,7.37%,4.51%,4.44%,6.37%,-8.46%,0.44%,2.1%,1.84%,1.4%,2.4%,3.26%,2.52%,1.09%,4%
